RORgamma inh: blocks mouse ROR gamma transcriptional activity | P51450 | Drosophila S2 Gal4-RORgamma UAS-luciferase reporter, 20 h | Potency, µM (highest dose often 53.6 µM), most hits filed as inhibitors | actives 5.4% (n = 310,000) | AID 2551; further: nearly all actives have a fitted effect of over 60% in size
Target sequence (P51450 whole entry, looked up, the tested form may be a part): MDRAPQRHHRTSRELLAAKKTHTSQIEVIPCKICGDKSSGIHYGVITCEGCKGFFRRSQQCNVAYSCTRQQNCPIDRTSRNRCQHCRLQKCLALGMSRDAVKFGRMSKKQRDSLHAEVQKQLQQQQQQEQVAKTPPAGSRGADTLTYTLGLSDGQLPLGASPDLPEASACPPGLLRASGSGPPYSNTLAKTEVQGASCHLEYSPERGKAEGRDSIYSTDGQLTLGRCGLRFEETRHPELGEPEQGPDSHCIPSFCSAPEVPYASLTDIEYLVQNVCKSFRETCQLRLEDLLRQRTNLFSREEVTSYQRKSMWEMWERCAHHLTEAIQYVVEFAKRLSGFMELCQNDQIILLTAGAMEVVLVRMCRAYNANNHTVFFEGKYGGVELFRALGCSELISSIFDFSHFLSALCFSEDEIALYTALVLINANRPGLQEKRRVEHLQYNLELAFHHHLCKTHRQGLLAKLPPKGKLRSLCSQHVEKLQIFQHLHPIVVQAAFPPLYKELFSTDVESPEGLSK
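Schneider cells (Drosophila), stable Gal4 DBD–ROR gamma + UAS-luc; 1 hr cmpd preincubation; Cu2+ induction 700 uM final; 20 hr ambient; luminescence.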
Luc counter: Kinase-Glo luciferase inhibition (counter-screen); Q27757; Kinase-Glo luciferase, ATP luminescence, 8 min; Potency, µM (top dose mostly 38.3 µM), actives largely listed as inhibitors; actives 0.28% (n = 200,000); AID 1379; further: nearly all actives have a fitted effect of over 60% in size
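Compound is pinned into ATP-containing buffer (10 uM ATP, imidazole pH 7.2, 7 mM MgCl2). Kinase-Glo luciferase reagent is then added. Light output is recorded following an 8-min room-temperature incubation.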
Gal4-VP16 FLuc: inhibits Gal4-VP16 luciferase reporter, ROR gamma counter-screen; Drosophila S2 Gal4-VP16 UAS-luciferase, luminescence, 20 h; Potency, µM (highest dose often 53.6 µM), most hits filed as inhibitors; actives 3.5% (n = 310,000);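 further: Gal4-VP16 expression switched on by copper sulfate through the metallothionein promoter; nearly all actives have a fitted effect of over 50% in size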
Large screens that a line does not name were inactive. An excerpt weighted towards active compounds, which were near 6.4% of everything screened. The call rests on the fitted dose curve; in most records, active means well fitted curve in the direction sought with a large enough effect; inconclusive means small, poorly fitted or top-dose-only effect, or another doubt; inactive means no such curve, though single readings can be large; an effect the other way counts as inactive or inconclusive.

COCCNC(=O)CN(C(=O)CCC(=O)Nc1ccccn1)c1ccccc1OC	none (no result: Luc counter)
CC(C)CC(CSc1ccc(Br)cc1)N1CCN(CC(C)C)CCC1=O (stereo not given)	none (no result: Luc counter)
CN(C)C=NC(=O)c1cc(C(=O)c2ccc(Cl)cc2)c[nH]1	none
O=C(CNc1cccc2ccccc12)N/N=C/C=C/c1ccco1	RORgamma inh 12.6µM, Gal4-VP16 FLuc inconclusive
CC(C)(C)n1nc(-c2ccc(Cl)cc2)c2c(N)ncnc21	none
CCCCc1cc(=O)oc2cc(C)cc(O)c12	RORgamma inh inconclusive, Gal4-VP16 FLuc inconclusive
Cc1ccc(S(=O)(=O)N2CCOCC2)cc1NC(=O)CSc1nnnn1C	none
O=C(N/N=C/C=C/c1ccc(Br)cc1)C(O)c1ccccc1 (stereo not given)	RORgamma inh 11.2µM, Gal4-VP16 FLuc inconclusive
Cc1c(NC(=O)COC(=O)CSc2ccc(C(N)=O)cc2[N+](=O)[O-])c(=O)n(-c2ccccc2)n1C	none (no result: Luc counter)
COc1cc(C(=O)CCN2CCC(c3ccccc3)C2)cc(OC)c1OC (stereo not given)	RORgamma inh 15.8µM, Gal4-VP16 FLuc inconclusive
COc1cccc(-c2nnc(-c3ccccc3[N+](=O)[O-])o2)c1	none (no result: Luc counter)
O=C(/C=C/c1ccc(Cl)cc1)Nc1ccc(N2CCOCC2)cc1	none
O=C(NCc1ccccn1)C(=O)Nc1nc(C23CC4CC(CC(C4)C2)C3)cs1	RORgamma inh 2.82µM, Gal4-VP16 FLuc 10µM
CCOC(=O)CSc1nc(NCc2ccco2)c2ccccc2n1	none
CCC/C=C(\CCC)C(NS(=O)(=O)c1ccc(Cl)cc1)c1ccccc1 (stereo not given)	RORgamma inh inconclusive
COCCNC(=S)N/N=C(\C)c1ccc(C)c([N+](=O)[O-])c1	RORgamma inh 3.55µM, Gal4-VP16 FLuc 3.98µM
Cc1cc(C)c(C(=O)C(C)OC(=O)c2ccc(Cl)nc2)cc1C (stereo not given)	none (no result: Luc counter)
Cc1ccc(C(=O)NC(=S)Nc2ccccc2C(F)(F)F)cc1	RORgamma inh 4.47µM, Gal4-VP16 FLuc inconclusive (no result: Luc counter)
O=C1NN=C(c2ccc(Br)cc2)CC1c1ccc(Cl)cc1 (stereo not given)	none
O=C(CN1CCN(c2ccccc2F)CC1)c1c[nH]c2ccc(F)cc12	none
C=C1c2cccc(OC)c2O[C@H](C(=O)OCC)[C@@H]1CC(CC)CCCC (stereo not given in full)	Gal4-VP16 FLuc inconclusive
Cc1ccccc1OCC(=O)NNC(=O)Nc1ccccc1	none
Cc1cc(C)c2c(N)c(C(=O)Nc3ncc(C)s3)sc2n1	RORgamma inh 2µM, Luc counter inconclusive, Gal4-VP16 FLuc 2.82µM
O=C(Nc1cccc2c1CCCC2)c1ccccc1Cl	none (no result: Luc counter)
COc1cccc(CN2CCN(Cc3cc4ccccc4o3)CC2CCO)c1 (stereo not given)	none (no result: Luc counter)
O=C(Nc1nnc(CCc2ccccc2)s1)c1cccc(F)c1	RORgamma inh 17.8µM (no result: Luc counter)
[O-][n+]1onc2c1CCC(=N/O)/C2=N\Nc1ccccc1	RORgamma inh inconclusive (no result: Luc counter)
CO[C@]1(NC(=O)C(C(=O)O)c2ccc(O)cc2)C(=O)N2C(C(=O)O)=C(CSc3nnnn3C)COC21 (stereo not given in full)	none
Cc1ccc(NC(=O)CC2NCCNC2=O)cc1Cl (stereo not given)	none
CC(=O)OC[C@@H]1O[C@H](C/C=N\O[C@@H](C)c2cn([C@H]3COC[C@H]3O)nn2)C=C[C@@H]1OC(C)=O	none (no result: Luc counter)
Cc1ccc2c(c1)C(c1ccccc1)N(C(=O)c1c(F)cccc1Cl)CC(=O)N2 (stereo not given)	none (no result: Luc counter)

Source: PubChem BioAssay (National Center for Advancing Translational Sciences (NCATS))
